# HCMV antiviral = qHTS Assay for inhibitors of the human cytomegalovirus (HCMV); HFF cells, HCMV-luciferase reporter, 72 h; active compounds read low; activity change, negative = inhibition, % at 57.5 µM; 410,000 tested, 4.5% active; in the data active = activity change below about -60%; inconclusive = no clear call, values can overlap the other calls; inactive = above about -39%
#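 Screen run at 2 compound doses on HFFs infected with reporter HCMV, MOI 1 PFU/cell. Luciferase activity from cell lysates at 72 h post infection gave inhibition relative to buffer-only and Salinomycin wells.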
# MARV entry inh = qHTS for inhibitors of binding or entry into cells for Marburg Virus; Marburg virus pseudotyped entry inhibition, cell reporter; Potency, µM (titrated, usually from 37.8 µM), for the others: at the highest dose activity change, negative = inhibition, actives largely listed as inhibitors; 300,000 tested, 1.8% active; calls by dose curve; tested in HEK293 cells; note: potency is the fitted concentration of half-maximal effect
# FMDV inh = High Throughput Screening for Foot and Mouth Disease Virus Antivirals; FMDV antiviral cell-based qHTS; Potency, µM (titrated, usually from 57.9 µM), for inactives: at the top dose activity change, negative = inhibition, actives largely listed as inhibitors; 410,000 tested, 1.2% active; calls by dose curve; tested in HEK293T cells; note: read-out not given here; potency is the fitted concentration of half-maximal effect; nearly all actives have a fitted effect of over 45% in size
# Giardia FBPA inh = qHTS Assay for Inhibitors of Fructose-1,6-bisphosphate Aldolase from Giardia Lamblia. A8B2U2. purified Giardia FBPA. Potency, µM (titrated, usually from 59.6 µM), without a hit: top-dose activity, negative = inhibition, most hits filed as inhibitors. 290,000 tested, 0.71% active; note: potency is the fitted concentration of half-maximal effect; nearly all actives have a fitted effect of over 55% in size
# Target sequence (A8B2U2 whole entry, looked up): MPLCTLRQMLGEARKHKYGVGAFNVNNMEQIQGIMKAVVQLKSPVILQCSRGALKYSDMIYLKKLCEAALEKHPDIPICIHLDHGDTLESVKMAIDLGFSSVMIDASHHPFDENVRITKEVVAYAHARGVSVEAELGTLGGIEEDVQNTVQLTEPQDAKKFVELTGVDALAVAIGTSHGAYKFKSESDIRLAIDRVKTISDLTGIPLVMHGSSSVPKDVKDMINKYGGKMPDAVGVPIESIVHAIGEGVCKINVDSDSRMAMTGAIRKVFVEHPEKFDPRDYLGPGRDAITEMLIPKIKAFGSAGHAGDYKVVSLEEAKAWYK
#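 Giardia FBPA (40 nM reagent) was preincubated 10 min at RT with compound (up to 57.5 uM final), then substrate plus GAPDH/TPI/NAD/arsenate coupling system with diaphorase/resazurin was added; resorufin fluorescence (525/598 nm) was read after 20 min.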
# LASV entry inh = qHTS for Inhibitors of binding or entry into cells for Lassa Virus. Lassa virus pseudotype entry inhibition, cell reporter. Potency, µM (highest dose often 37.9 µM), for inactives: at the top dose activity change, negative = inhibition, usual class: inhibitors. 300,000 tested, 1.2% active. AID 540256, 2011; calls by dose curve; tested in HEK293 cells; note: potency is the fitted concentration of half-maximal effect; nearly all actives have a fitted effect of over 50% in size
# HCV inh = qHTS Assay for Inhibitors of Hepatitis C Virus (HCV) | Potency, µM (doses to about 41.8 µM), for inactives: at the top dose activity change, negative = inhibition, actives largely listed as inhibitors | 340,000 tested, 3.4% active | Huh7.5.1 HCVcc-Cre infection, luciferase reporter, 44 h; note: potency is the fitted concentration of half-maximal effect
#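 A cell-based infection assay in which seeded cells (1,000 per well) receive test compound after 4 h, are inoculated with HCVcc-Cre at approximately 0.5 moi, and are incubated 44 h before luminescence detection.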
# Active calls of the source: *; u = inconclusive; x = not tested or not shown; [ ] = another dose, or the depositor's remark. A selection: hits, their analogues and other compounds. The true share with any hit is near 8.3%. Unless noted, calls come from the whole dose curve; as a rule, active = well fitted curve in the direction sought with a large enough effect; inconclusive = small, poorly fitted or top-dose-only effect, or another doubt; inactive = no such curve, though single readings can be large; an effect the other way counts as inactive or inconclusive. % is set by controls: 0 for no effect and ±100 for the full control effect.
SMILES,HCMV antiviral,MARV entry inh,FMDV inh,Giardia FBPA inh,LASV entry inh,HCV inh
COc1ccc2c(c1)O[C@H](c1ccc3c(c1)OCO3)[C@@H](OC(=O)Nc1ccc(OC(F)F)cc1)C2=O,x,x,x,-3%,x,x
Cc1cccc(OCCn2nnc3sc4c(c3c2=O)CCCC4)c1,19,u,45%,x,16%[46.1 µM],x
O=[N+]([O-])c1ccc(N2CCOCC2)c2c1no[n+]2[O-],-101*,x,10µM*,x,x,x
CC1=C(C(=O)OCc2ccccc2)C(c2cccc([N+](=O)[O-])c2)NC(=O)N1 (stereo not drawn),-9,x,-29%,1%,x,u
COc1ccc(N2C(=O)Cc3cc(OC)c(OC)cc3C2c2ccc(F)cc2)cc1 (stereo not drawn),13,-19%[46.1 µM],0%,x,-22%[46.1 µM],x
CCOc1ccc(S(=O)(=O)N(C)CCO)cc1-c1nc2c(C(C)(C)C)nn(C)c2c(=O)[nH]1,-13,-31%,0%,-3%,2.8µM*,u
CC1CC(C)CN(c2nc(NCc3ccco3)nc(N)c2[N+](=O)[O-])C1 (stereo not drawn),-67*,-10%,u,13%,u,u
O=C(c1ccc2c(c1)OCO2)C1CCCN(Cc2ccc(OC(F)F)cc2)C1 (stereo not drawn),-11,x,u,1%,x,13µM*
CCS(=O)(=O)c1ncc(Cl)c(C(=O)Nc2ccc(S(=O)(=O)N3CCCC(C)C3)cc2)n1 (stereo not drawn),-101*,u,10µM*,-4%,u,13µM*
CCOC(=O)[C@@H]1[C@H]2COc3cc(OC)ccc3[C@H]2N2C(=O)N(c3ccc(C)cc3)C(=O)[C@@]12C,-75*,x,-23%,4%,x,5%
Cc1ccccc1N1CCN(C(=O)c2cc(-c3ccccc3)nc3c2cnn3C(C)C)CC1,-13,x,-11%,x,x,x
CCS(=O)(=O)c1ncc(N(Cc2ccco2)Cc2ccccc2F)c(C(=O)Nc2cccc(Cl)c2)n1,-29,-11%[46.1 µM],-10%,x,u,x
O=C(Nc1cccc(C(F)(F)F)c1)c1csc(-c2ccncc2)n1,u,u,100µM*,-22%,u,-8%
Cc1ccc2c(=O)c(C(=O)c3cccc(Cl)c3)cn(CC(=O)Nc3ccccc3C(F)(F)F)c2n1,12,x,-18%,x,6%[46.1 µM],x
COc1cccc(OCc2cc(C(=O)N3CCC(c4ccncc4)CC3)no2)c1,-89*,u,-27%,2%,u,10µM*
Cc1cccc2c1N(C)C(=O)C2=O,-17,9%[46.1 µM],3%,-8%,-5%,13%
COc1ccc(CNc2nc3ccccc3n2CCN2CCCCC2)cc1,-7,u,-6%,0%,-9%[46.1 µM],-20%
COc1cccc(/C=N/Nc2ccc([N+](=O)[O-])cn2)c1O,-98*,u,u,2%,u,1.1µM*
N#CC(=C1C=C(Br)C(=NO)C=C1Cl)c1ccc(Cl)cc1,2,x,u,x,x,x
NC1(C#Cc2ccc3oc(=O)c(-n4cc(-c5ccsc5)nn4)cc3c2)CCCCC1,-72*,x,-21%,x,x,u
COc1cc(=O)n(C)c2ccccc12,193,10%,x,-5%,9%,-9%
CCNC(=S)Nc1ccc(N(c2ccccc2)C(C)C)cc1,-10,-9%,-22%,-15%,-11%,u
COC(=O)c1ccc(OCC2c3cc(OC)c(OC)cc3CCN2C(=O)COc2ccc(Cl)cc2)cc1 (stereo not drawn),14,x,u,x,3%[46.1 µM],x
COc1ccc(C)cc1NC(=O)CCCN1C(=O)CCC1=O,7,6%,22%,0%,17%,u
CC12CCC(=O)N1C(C(=O)Nc1ccccc1N1CCOCC1)CS2 (stereo not drawn),2,u,-9%,-4%,-6%,-5%
SMILES,HCMV antiviral,MARV entry inh,FMDV inh,Giardia FBPA inh,LASV entry inh,HCV inh
CCC(=O)N1C2=C(c3ccccc3[C@@H]1CC(=O)Nc1ccc3ccccc3c1)[C@@H]1C(=O)N(c3ccccc3)C(=O)[C@@H]1[C@H](C)C2,x,x,x,3%[12.9 µM],x,x
CC1=C/C(=N\OS(=O)(=O)c2ccccc2)C(C(C)C)=CC1=O,-82*,u,28µM*,11µM*,u,u
CC1=C(C)CS(=O)N(S(=O)(=O)c2ccccc2)C1 (stereo not drawn),-16,13µM*,u,0%,10%,22%
CC(=O)CSc1nc2cc3c(cc2cc1C#N)OCCO3,-1,1.4µM*,-27%,u,u,-20%
CCNc1nc(NC(C)(C)C)nc(N2CCCCC2)n1,-72*,2µM*,-29%,5%,u,u
COc1ccc(-c2noc(CSc3nnc(C)n3-c3ccc(F)cc3)n2)cc1,-23,-11%[46.1 µM],-15%,x,-17%[46.1 µM],x
COc1cnc(-c2ccccn2)nc1Sc1ccc(C)cc1,-81*,6.3µM*,-3%,-6%,u,u
Cc1cccc(Cn2c(=O)n(CC3CCC(C(=O)N4CCC(C)CC4)CC3)c(=O)c3sccc32)c1 (stereo not drawn),-3,x,32µM*,x,u,x
O=C(COc1ccc(/C=N/NC(=O)c2cc3ccccc3o2)cc1Br)Nc1ccccc1,-100*,u,-38%,-5%,u,u
COc1ccc(S(=O)(=O)Nc2cc3c(C(C)=O)c(C)oc3c3ccccc23)cc1,-76*,u,0%,u,u,18µM*
COc1ccc(NC(=O)c2c(C)oc3ccc(O)c(CN4CCCCCC4)c23)cc1Cl,-94*,4.5µM*,0%,x,u,x
CCn1cnc2cc(NCc3nc4ccccc4n3C)ccc21,97,u,x,-23%,u,7%
O=C(Cn1cc2c(n1)CCCC2)Nc1cc(C(F)(F)F)ccc1Cl,-9,28%[46.1 µM],0%,x,11%[46.1 µM],x
O=C(N/N=C/c1sc(=O)n(-c2ccccc2)c1Cl)c1ccncc1,-86*,u,-1%,-4%,3%,u
Cc1nc2scc(-c3ccccc3)c2c(=O)n1N=C1C=CC(=O)C=C1,u,u,28µM*,-1%,-21%,u
CCN1CCS/C1=C\C=C\C1=[N+](CC)CCS1,-104*,2.5µM*,u,2%,x,6.3µM*
Cc1ccc2oc(-c3cccc(NC(=O)c4ccc(N5CCC(C)CC5)c([N+](=O)[O-])c4)c3)nc2c1,6,-6%[46.1 µM],-8%,x,-6%[46.1 µM],x
CC1=NN(C(C#N)c2ccc(F)cc2)C(C)(C)C1 (stereo not drawn),-30,12%,-18%,1%,12%,3%
COc1ccccc1NC(=S)NCCC(c1ccccc1)c1ccccc1,u,-27%,18%,11%,-1%,10µM*
Cc1cnc(-n2ncc(C(=O)N(C)Cc3cccc4ncccc34)c2C(C)C)nc1-c1ccc(F)cc1,x,x,-17%,x,x,x
COC(=O)N/N=C/c1cccc([N+](=O)[O-])c1,32,16%[46.1 µM],1%,0%,22%[46.1 µM],0%
COc1ccc(C(NC(=O)c2cccnc2)c2cc(Cl)c3cccnc3c2O)cc1OC (stereo not drawn),-97*,7.1µM*,u,8%,16µM*,8.9µM*
